Source: PubChem (National Center for Advancing Translational Sciences (NCATS))
Hits are enriched below; roughly 9.4% of the tested compounds scored in any of these assays.
Pf growth 96h = Primary qHTS for delayed death inhibitors of the malarial parasite plastid, 96 hour incubation; Potency, µM (series often up to 28.7 µM), hits mostly inhibitors; 320,000 compounds, 6.9% hits; AID 504834, 2011; P. falciparum luciferase reporter growth, 96 h
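Parasite growth measured via integrated firefly luciferase reporter in P. falciparum. Infected erythrocytes at 2% hematocrit, 0.05% parasitemia final were treated 96 hours at 37 C under 5% CO2, and luminescence was read.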
AMA1-RON2 inh = qHTS for Inhibitors of AMA1-RON; Towards Development of Antimalarial Drug Lead: Primary Screen. 360,000 compounds, 0.2% hits. Plasmodium falciparum AMA1 (3D7) - RON2 peptide interaction. AlphaScreen AMA1-biotinylated RON2 peptide binding. AID 720542, 2013. Potency, µM (top dose mostly 58.2 µM), actives largely listed as inhibitors; note: nearly all actives have a fitted effect of over 45% in size
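AMA1 (3D7) with his tag at 25 nM final met compounds first, then biotinylated RON2 peptide at 25 nM; detection used donor plus acceptor beads, 10 µg/mL apiece, read by AlphaScreen after 30 min at room temperature.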
Pf growth 48h = Primary qHTS for delayed death inhibitors of the malarial parasite plastid, 48 hour incubation. P. falciparum luciferase growth in erythrocytes, 48 h. Potency, µM (titrated, usually from 28.7 µM), hits mostly inhibitors. 310,000 compounds, 5.9% hits. AID 504832, 2011
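Erythrocytes infected with P. falciparum carrying an integrated firefly luciferase reporter (2% hematocrit, 0.1% parasitemia final) were exposed to compounds in RPMI 1640 with 0.5% Albumax at 37 C, 5% CO2. Growth inhibition was scored as reduced luminescence.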
SARS PLpro yeast = qHTS of Yeast-based Assay for SARS-CoV PLP; S. cerevisiae expressing SARS-CoV PLpro, growth rescue; AID 485353, 2010; 330,000 compounds, 0.19% hits; Potency, µM (doses to about 32.9 µM), hits mostly activators; calls by dose curve; note: nearly all actives have a fitted effect of over 55% in size
Large screens that a line does not name were inactive. Unless noted, calls come from the whole dose curve; as a rule, active = well fitted curve in the direction sought with a large enough effect; inconclusive = small, poorly fitted or top-dose-only effect, or another doubt; inactive = no such curve, though single readings can be large; an effect the other way counts as inactive or inconclusive.

N#Cc1cccc(NCC(=O)Nc2cccc(S(=O)(=O)N3CCCCC3)c2)c1	Pf growth 96h inconclusive, Pf growth 48h 13.1µM
O=C(Nc1sc2c(c1-c1nc3ccccc3[nH]1)CCCC2)C1CCCC1	Pf growth 96h 13.1µM, Pf growth 48h 11.7µM
CCN1C(=O)c2cccc3c(S(=O)(=O)N(C(=O)c4ccncc4)c4ccc(OC)cc4)ccc1c23	Pf growth 96h 13µM, Pf growth 48h 15µM
COc1ccc(C(C#N)(CCC#N)CCC#N)cc1OC	none (no result: Pf growth 96h)
CCOc1cccc2cc(C(=O)N3CC(C)OC(C)C3)c(=O)oc12 (stereo not drawn)	Pf growth 96h 6.6µM
CCCCC(=O)Nc1nnc(/C=C/c2ccc(OC)cc2)s1	none
Cc1sc2nc(SCC(=O)Nc3ccc(S(=O)(=O)NCCCC(=O)O)cc3)[nH]c(=O)c2c1C	Pf growth 96h inconclusive
CCn1cc([N+](=O)[O-])c(C(=O)N2N=C(c3ccc4ccccc4c3)CC2c2ccccc2O)n1 (stereo not drawn)	Pf growth 96h inconclusive, AMA1-RON2 inh inconclusive, Pf growth 48h 8.3µM
COC(=O)c1c(S(=O)(=O)NCc2ccccc2)sc(C(=O)O)c1C	none (no result: Pf growth 96h)
CCC(Sc1nc(=O)cc(N)n1-c1ccccc1)C(=O)Nc1cc(C)on1 (stereo not drawn)	SARS PLpro yeast inconclusive
Cc1cc2oc(=O)cc(CN(C)Cc3ccccc3)c2cc1C(C)C	Pf growth 96h inconclusive, Pf growth 48h 13µM
Cc1cccc(-n2ccnc2SCC(=O)Nc2cc(C)on2)c1	Pf growth 96h 10µM
CCn1cc(C(=O)N2CCN(c3ccccn3)CC2)c2cc(OC)c(OC)cc2c1=O	Pf growth 96h inconclusive
COc1cccc(NC(=O)/C=C/c2ccc(S(=O)(=O)N3CCOCC3)cc2)c1	Pf growth 96h 10µM, Pf growth 48h inconclusive
CCCN(C)C[C@@H]1Oc2ncc(Br)cc2C(=O)N([C@@H](C)CO)C[C@H]1C	none (no result: Pf growth 96h, Pf growth 48h, SARS PLpro yeast)
CCCOc1ccc(CCc2n[nH]c(=S)n2Cc2ccccc2)cc1	Pf growth 48h 5.9µM
Cc1[nH]c2ccccc2c1/C=C(\C#N)C(=O)NCc1ccccc1	none
C[C@@H](C(=O)Nc1ccc2ccccc2c1)[C@H]1C[C@]1(C)[C@H](NC(=O)c1cccnc1)c1ccccc1	Pf growth 96h 5.2µM, Pf growth 48h 5.2µM
Cc1ccc2ccc3cccnc3c2n1	none (no result: Pf growth 96h, Pf growth 48h, SARS PLpro yeast)
O=C(C1CC1)N1CCN(c2ccc(O)cc2)CC1	Pf growth 96h inconclusive, Pf growth 48h inconclusive
CCOc1ccc(C(NC(=O)CC)c2c(O)ccc3ccccc23)cc1 (stereo not drawn)	Pf growth 96h inconclusive, Pf growth 48h 13µM
O=C1N2CCSC2=NC1(NS(=O)(=O)c1ccccc1)C(F)(F)F (stereo not drawn)	Pf growth 96h 1µM
COc1ccc(Cn2c(=O)[nH]c3cc(C(=O)Nc4ccc(N5CCN(C)CC5)cc4)ccc32)cc1	Pf growth 96h inconclusive, AMA1-RON2 inh inconclusive
CCOC(=O)c1cc(NCc2cccs2)ccc1N1CCOCC1	Pf growth 96h 1.5µM
COc1ccc(-c2csc(N3CCN(C(=O)c4ccco4)CC3)n2)cc1	none (no result: Pf growth 48h)
Cc1cc(C(=O)N(Cc2nnc(-c3ccc(Cl)cc3)o2)C(C)C)c2ccccc2n1	Pf growth 96h 10µM, Pf growth 48h 12µM
COc1cccc([C@@H]2CC=C(C(=O)O)[C@H](c3ccccc3)N2S(=O)(=O)c2ccc(C)cc2)c1	Pf growth 96h inconclusive, Pf growth 48h inconclusive
COc1ccc(C(=O)NC(=S)NNC(=O)[C@H]2C[C@@H]2c2ccccc2)cc1OC	Pf growth 96h 1.5µM, Pf growth 48h inconclusive
CCn1c(SCC#N)nc2ccccc2c1=O	none
CNc1c(NS(=O)(=O)c2ccc(OC)cc2)c(=O)oc2ccccc12	Pf growth 96h inconclusive
COc1ccc(C(CNC(=O)COc2cc(C)ccc2Cl)N2CCCCC2)cc1 (stereo not drawn)	none
O=C(CSc1nc2c(cnn2-c2ccc(F)cc2)c(=O)[nH]1)N1N=C(c2cccs2)CC1c1ccc(F)cc1 (stereo not drawn)	Pf growth 96h 9.3µM, Pf growth 48h inconclusive (no result: AMA1-RON2 inh)
CCOC(=O)c1ccccc1NC(=O)CSc1nc2ccccc2o1	none
Cc1cccc(NS(=O)(=O)c2ccc3c(c2)Cc2cc(S(=O)(=O)Nc4cccc(C)c4C)ccc2-3)c1C	Pf growth 48h 9.3µM
COc1ccc([C@@H]2CC=C(C(=O)O)[C@H](c3ccc(Br)cc3)N2S(=O)(=O)c2ccc(C)cc2)cc1OC	none (no result: Pf growth 96h, Pf growth 48h)
CCCCNc1c(-c2ccc(SC3CCCCC3)c(OC)c2)nc2ccc(Cl)cn12	Pf growth 96h 2.1µM, Pf growth 48h 8.3µM
CCOc1cc(C2C(C#N)=C(N)Oc3n[nH]c(CC)c32)ccc1OCCN1CCOCC1 (stereo not drawn)	Pf growth 96h 9.3µM, Pf growth 48h inconclusive
CN(C)Cc1csc(NC(=O)Nc2ccccc2Cc2ccccc2)n1	none (no result: Pf growth 96h, Pf growth 48h, SARS PLpro yeast)
O=c1c2ccccc2[nH]c(=S)n1-c1ccc2c(c1)OCO2	Pf growth 48h 12µM
Cc1ccc(N(C(=O)CCC(=O)Nc2cc(C)on2)C(C(=O)NC2CCCC2)c2ccccc2)cc1 (stereo not drawn)	Pf growth 48h 12µM
CCOC(=O)C1CCCN(c2c(Nc3cccc(C)c3)c(=O)c2=O)C1 (stereo not drawn)	Pf growth 96h 8.28µM (no result: Pf growth 48h)
CC(OC(=O)CNC(=O)c1ccc(Br)cc1)C(=O)NC1CCCCC1C (stereo not drawn)	Pf growth 48h inconclusive
COc1ccc(OC)c(CCNC(=O)c2ccc3c(c2)N(Cc2ccccc2)CCS3)c1	Pf growth 96h 13.1µM, Pf growth 48h inconclusive
COc1cc(O)c(C(CCN2CCOCC2)c2ccc3c(c2)OCO3)c(OC)c1 (stereo not drawn)	Pf growth 96h 2.3µM, Pf growth 48h 1.7µM
C/C(=N\NC(=S)Nc1cccc(C)c1)c1cc2ccccc2o1	Pf growth 96h 8.28µM, Pf growth 48h inconclusive
Cn1ccc2c(N3CCCC3)cc3c(c21)C1CCC3C1 (stereo not drawn)	none (no result: Pf growth 96h, Pf growth 48h, SARS PLpro yeast)
OC(CNCc1ccccc1)c1ccccc1 (stereo not drawn)	Pf growth 96h inconclusive, Pf growth 48h 9.3µM
CCOC(=O)/C(N=Nc1ccc(F)cc1)=C(/O)c1ccc([N+](=O)[O-])cc1	none (no result: Pf growth 48h)
N#CC(CO)(Cc1ccc(OC(F)F)cc1)c1nc2ccccc2[nH]1 (stereo not drawn)	Pf growth 96h inconclusive
CCN(CC)c1ccc(CNc2ccc3c(c2)ncn3C(C)(C)C)cc1	AMA1-RON2 inh 28µM
OC1=C(O)c2nc3cc(C(F)(F)F)ccc3nc21	AMA1-RON2 inh 28µM, Pf growth 48h inconclusive
Cc1cccc(CNC(=O)C(C)n2nc(C)c3c(C)n(-c4ccccc4)nc3c2=O)c1 (stereo not drawn)	Pf growth 96h 10µM, Pf growth 48h inconclusive
COc1ccc2c(c1)[N+](C)(C)C(C)(C)C=C2C	Pf growth 96h inconclusive, Pf growth 48h inconclusive
Cc1cc(OCC(=O)NCC(c2ccc(F)cc2)N2CCOCC2)ccc1Cl (stereo not drawn)	Pf growth 96h 9.3µM, Pf growth 48h 9.3µM
CCOC(=O)CCC(NC(=O)c1ccc(NCN2C(=O)c3ccccc3C2=O)cc1)C(=O)OCC (stereo not drawn)	Pf growth 96h 4.1µM (no result: Pf growth 48h)
CCN(C(=O)c1cc2cccc(OC)c2oc1=O)C1CCCCC1	Pf growth 96h 1.5µM, Pf growth 48h inconclusive
